Measured values reported in ChEMBL document CHEMBL3988442, “University of Dundee, Small-Polar-MMV Screening Library” (2021).
In all, about 48,000 compounds went through this assay and about 13,000 (27%) showed an effect of 50% or more. The list shows a part of the results.

System: Wolbachia pipientis
Experiment: Anti-Wolbachia Cell-Based Screen
Assay type: functional
Parameters: scale not given: in the data most compounds retested in dose-response had high values
Conditions: 5 µM

Going from CC(C)(C)OC(=O)NC(C)(C)c1noc(CSc2nncs2)n1 to CCC(NC(=O)Nc1cc(F)c(OC)c(F)c1)c1noc(C)n1 (stereo not given), the “Percent Effect” value falls from 7.03% to -7.836%.

Going from N#Cc1c(Cl)nsc1NCc1ccc(N2CCSCC2)cc1 to CCOc1ccnc(N2CCN(C(=O)c3cccc(C#N)c3)CC2)n1, the “Percent Effect” value rises from -6.213% to 3.478%.

Going from COc1ccc2c(c1)nc1n2[C@@H](CNCc2nccs2)COC1 to CCOc1cccc(C(=O)N2CCN(c3nccc(OC)n3)CC2)c1, the “Percent Effect” value falls from 4.423% to -0.7298%.

Compared with CC(C)COCC1CN(Cc2ccco2)Cc2ncn(C)c21 (stereo not given), CC(C)COCC1CN(Cc2ccoc2)Cc2ncn(C)c21 (stereo not given) is higher in “Percent Effect” value: 120.7% for the first, 128.9% for the second.

Going from CCOCC1CN(Cc2cnn(C)c2)Cc2ncn(CC3CC3)c21 (stereo not given) to CCOCC1CN(Cc2ccoc2)Cc2ncn(CC3CC3)c21 (stereo not given), the “Percent Effect” value falls from -8.097% to -9.148%.

First: COCC1CN(Cc2ccoc2)Cc2cn(C)nc21 (stereo not given)
Second: Cn1cc2c(n1)C(COCC1CC1)CN(Cc1ccsc1)C2 (stereo not given)
The “Percent Effect” value of the first is higher: 2.216% for the first, -15.61% for the second.

First: CC(C)COCC1CN(Cc2ccsc2)Cc2ncn(C)c21 (stereo not given)
Second: Cn1cnc2c1C(COCC1CC1)CN(Cc1ccsc1)C2 (stereo not given)
The “Percent Effect” value of the first is higher: 90.56% for the first, 3.226% for the second.

Going from Cn1ncc2c1C(COCC1CC1)CN(Cc1ccco1)C2 (stereo not given) to Cn1cc(CN2Cc3cn(C)nc3C(COCC3CC3)C2)cn1 (stereo not given), the “Percent Effect” value falls from -0.8913% to -9.412%.

Compared with CCOCC1CN(Cc2ccco2)Cc2ccnn2C1 (stereo not given), O=C(c1ncccc1O)N1CCN(Cc2ccco2)C(CCO)C1 (stereo not given) is higher in “Percent Effect” value: -17.9% for the first, -8.878% for the second.

Compared with CC(C)COCC1CN(Cc2cnn(C)c2)Cc2ncn(C)c21 (stereo not given), CC(C)[C@@H]1CN(Cc2cnc(C3CCCCC3)nc2)C[C@H]1N(C)C is lower in “Percent Effect” value: 123.1% for the first, -9.184% for the second.

Going from CN(C)C(=O)c1nc2c(s1)CCCN2Cc1ccccc1 to CC(C)CN1CCC(NC(=O)N(C)Cc2csc3ccccc23)CC1, the “Percent Effect” value rises from -4.503% to 14.6%.

First: Cc1ccc(C)c2c(O)cc(CN3CCC(=O)NCC3C)nc12 (stereo not given)
Second: COc1cc(C)nc(N2CCN(C(=O)c3ccccc3C)CC2)n1
The “Percent Effect” value of the first is lower: -0.2793% for the first, 2.606% for the second.

First: Cn1nc2c(cc1=O)CN(Cc1nc(-c3ccoc3)no1)CC2
Second: CCOc1ccnc(N2CCN(C(=O)c3ccn(C)c(=O)c3)CC2)n1
The “Percent Effect” value of the first is lower: -6.043% for the first, 88.48% for the second.

Compared with CC(OCC1CC1)C(=O)N1CCCN(Cc2nccn2C)CC1 (stereo not given), CC(C)C(C(=O)N1CCCN(Cc2nccn2C)CC1)N1CCCC1 (stereo not given) is higher in “Percent Effect” value: 15.71% for the first, 74.16% for the second.

First: CC(C(=O)N1CCCCCC1)N1CCN(Cc2nccn2C)CC1 (stereo not given)
Second: CC(C(=O)N1CCOCC1)N1CCN(Cc2nccn2C)CC1 (stereo not given)
The “Percent Effect” value of the first is lower: 103.6% for the first, 114% for the second.

Going from CCN1CCN(C(=O)C(C)N2CCN(Cc3nccn3C)CC2)CC1 (stereo not given) to Cn1ccnc1CN1CCCN(C(=O)C2(C#N)CCCCC2)CC1, the “Percent Effect” value falls from 0.1033% to -11.9%.

First: CCN(C(=O)NCCc1cccc(F)c1F)C(C)CS(C)(=O)=O (stereo not given)
Second: CCC(CNS(=O)(=O)c1c[nH]cn1)Oc1ccccc1F (stereo not given)
The “Percent Effect” value of the first is higher: 8.569% for the first, -7.945% for the second.

Going from CCOc1ccc(CN(CCOC)c2nc(C)nc3oc(C)nc23)cc1 to COc1cc(C)nc(N2CCN(C(=O)c3ccc(Cl)o3)CC2)n1, the “Percent Effect” value rises from -12.59% to 4.762%.

Compared with CCOc1ccnc(N2CCN(C(=O)c3cc(Cl)c[nH]3)CC2)n1, COc1ccnc(N2CCN(C(=O)c3cscn3)CC2)n1 is higher in “Percent Effect” value: -0.9133% for the first, 2.321% for the second.

Compared with COc1cc(C)nc(N2CCN(C(=O)c3ccn(C)c(=O)c3)CC2)n1, COc1ccnc(N2CCN(C(=O)c3ccn(C)c(=O)c3)CC2)n1 is lower in “Percent Effect” value: 111.9% for the first, 101.7% for the second.

First: CN(C)C1(CNc2ncc(Br)cn2)CCOCC1
Second: CC(C)[C@@H]1CN(C(=O)NCc2ccco2)C[C@H]1N(C)C
The “Percent Effect” value of the first is higher: 25.75% for the first, -15.37% for the second.

Going from COc1ccnc(NCc2ccccc2Cn2cccn2)n1 to CC(C)[C@@H]1CN(C(=O)CCc2ccc(F)cc2)C[C@H]1C(=O)O, the “Percent Effect” value falls from 13.47% to -26.1%.

Going from Cc1nonc1C(=O)N1CC[C@@]2(O)CCN(C3CCCCC3)C[C@H]2C1 to O=C(NC1CCC(C(=O)N2CCSCC2)CC1)N1CCC1 (stereo not given), the “Percent Effect” value rises from -5.278% to 3.195%.

Compared with COCCC(=O)N1C[C@H](C(C)C)[C@@H](N(C)C)C1, CC(C)[C@H]1CN(C(=O)CO)C[C@@H]1N(C)C is higher in “Percent Effect” value: 108.6% for the first, 109.8% for the second.

Going from CC1(C)CN(C(=O)CC2CCC2)C[C@]1(C)O to CC(C)[C@H]1CN(C(=O)CC2CCC2)C[C@@H]1N(C)C, the “Percent Effect” value rises from 6.618% to 88.21%.

First: CC(=O)c1cc(CN2C[C@@H](N(C)C)[C@H](C(C)C)C2)cs1
Second: Cc1cc(C(=O)N2C[C@H](C(C)C)[C@@H](N(C)C)C2)cs1
The “Percent Effect” value of the first is lower: 13.8% for the first, 81.51% for the second.

First: CC(C)[C@@H]1CN(C(=O)CN(C)Cc2ccc(F)cc2)C[C@H]1C(=O)O
Second: Cc1cc(C(=O)N2C[C@@H](C(=O)O)[C@H](C(C)C)C2)cs1
The “Percent Effect” value of the first is lower: -17.02% for the first, 38.77% for the second.

Cc1nc(CC(C)C)cc(C(=O)N2C[C@@H](N(C)C)[C@H](C(C)C)C2)n1 was tested, and the “Percent Effect” value was -16.81%.
